8 compounds from PubChem BioAssay (Tox21) can be followed below.

A number with no mark means an inactive call. Records with an inconclusive call do not appear. The source made the active and inactive calls. Unless noted, calls come from the whole dose curve; as a rule, active = well fitted curve in the direction sought with a large enough effect in the repeat runs; inconclusive = weak or mixed curves; inactive = no such curve, though single readings can be large; an effect the other way counts as inactive or inconclusive.

A short description of test [1]: qHTS assay for small molecule agonists of the p53 signaling pathway (AID 651631; calls by dose curve; note: nearly all actives have a fitted effect of over 15% in size; note: potency is the fitted concentration of half-maximal effect). The procedure, abridged: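 Beta-lactamase reporter activity under p53 response elements was quantified in HCT-116 cells by FRET fluorescence, following 16 h incubation with test compounds at 37 °C and 2 h substrate development at room temperature.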
Test [2] in a line: qHTS assay for small molecules that induce genotoxicity in human embryonic kidney cells expressing luciferase-tagged ATAD5 (AID 651632). Note: nearly all actives have a fitted effect of over 15% in size. Note: potency is the fitted concentration of half-maximal effect. The procedure, abridged:
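Luminescence read-out: after 16 hr compound exposure at 37C, ATAD5-luciferase HEK293T cells received Amplite, 30 min RT, then CCD imaging. A rise in signal marks genotoxic stress.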
On the technique in general: Quantitative high-throughput screening tests each substance at several concentrations.

Test [3] can be described thus: qHTS assay for small molecule agonists of the p53 signaling pathway - cell viability (AID 651633; calls by dose curve;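 note: p53RE-bla HCT reporter cells with a stable beta-lactamase p53 reporter; series mostly up to about 83 µM; nearly all actives have a fitted effect of over 30% in size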). An outline of the steps:
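p53RE-bla cells, seeded at 4,000 per well and rested 5 h at 37 C/5% CO2, received compounds in DMSO for 16 h at 37 C. CellTiter-Glo was then added, and luminescence was read after 30 min at room temperature to gauge cytotoxicity.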

A short description of test [4]: qHTS assay for small molecules that induce genotoxicity in human embryonic kidney cells expressing luciferase-tagged ATAD5 - cell viability (AID 651634; calls by dose curve; note: nearly all actives have a fitted effect of over 25% in size; note: potency is the fitted concentration of half-maximal effect). The procedure, abridged:
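HEK293T ATAD5-luc cells, 2,000/well; compound 15.5 hr, 37C/5% CO2; CellTiter-Fluor 30 min, 37C; fluorescence read.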

Test [5] can be described thus: qHTS assay to test for compound auto fluorescence at 590 nm (red) in HepG2 cells (AID 720674). The procedure, abridged: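 Intrinsic compound fluorescence in the red window (Ex/Em 540/590 nm) is measured in attached HepG2 cells exposed for 1 hr, DMSO vehicle as baseline, benchmarked to Rose Bengal sodium.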
The nature of test [6]: qHTS assay to test for compound auto fluorescence at 460 nm (blue) in HEK293 cells (AID 720678). The procedure, abridged: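 HEK293, 2,000 cells/well, 10% dialyzed FBS; attach 4-5 hr 37C; pin compound or DMSO; o/n 37C/5% CO2; fluorescence 405/460 nm; triamterene-equivalent units.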
The nature of test [7]: qHTS assay to test for compound auto fluorescence at 590 nm (red) in HEK293 cells (AID 720679). An outline of the steps:
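Intensity at 540nm excitation and 590nm emission is reported as Rose Bengal sodium-equivalent autofluorescence. Measurements followed overnight exposure (37C, 5% CO2) of HEK293 cells, 2,000 per well, to 23 nL compound.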

Test [8] is described as follows: qHTS assay to test for compound auto fluorescence at 535 nm (green) in HEK293 cells (AID 720680).
A short description of test [9]: qHTS assay to test for compound auto fluorescence at 460 nm (blue) in HEK293 cell free culture (AID 720681). An outline of the steps:
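Test compounds were pinned into cell-free culture medium (DMEM with 10% FBS) and fluorescence was read directly at Ex/Em 405/460 nm. Signals were expressed as fluorescence equivalents of triamterene, with DMSO vehicle as control.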

Test [10] in a line: qHTS assay to test for compound auto fluorescence at 535 nm (green) in HEK293 cell free culture (AID 720682). An outline of the steps: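 Each library compound, or DMSO control, is added by pintool to medium alone, comprising DMEM and 10% FBS. Emission at 535 nm following 485 nm excitation is quantified against fluorescein.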
Test [11] in a line: qHTS assay to test for compound auto fluorescence at 590 nm (red) in HEK293 cell free culture (AID 720683). The procedure, abridged: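 Tox21 10K library compounds were pinned into cell-free DMEM with 10% FBS and fluorescence was read at excitation 540 nm. Activity is expressed as Rose Bengal sodium equivalency.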
Test [12] in a line: qHTS assay to test for compound auto fluorescence at 590 nm (red) in HepG2 cell free culture (AID 720684). The procedure, abridged:
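Readout: intrinsic compound fluorescence at 590 nm emission after 540 nm excitation, scaled to Rose Bengal sodium. Matrix was cell-free MEM with 10% FBS; DMSO vehicle wells served as control.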

A short description of test [13]: qHTS assay to test for compound auto fluorescence at 460 nm (blue) in HepG2 cell free culture (AID 720685). The procedure, abridged: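 Cell-free plates of MEM plus 10% FBS received 23 nL compound or DMSO vehicle; blue-channel (405/460 nm) intensity scored against triamterene as reference fluorophore.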
Test [14] can be described thus: qHTS assay to test for compound auto fluorescence at 535 nm (green) in HepG2 cell free culture (AID 720686).
Test [15] is described as follows: qHTS assay to test for compound auto fluorescence at 460 nm (blue) in HepG2 cells (AID 720687). The procedure, abridged:
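Cells (2,000/well in MEM with 10% FBS) attached overnight at 37 C, then were exposed to compound or DMSO for 1 hr at 37 C, 5% CO2. Fluorescence read at Ex/Em 405/460 nm, expressed as triamterene-equivalent signal.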

The target of test [16] is Glucocorticoid receptor (Homo sapiens) (UniProt P04150). As to the kind of experiment: qHTS assay to identify small molecule agonists of the glucocorticoid receptor (GR) signaling pathway (AID 720691; active = well fitted activation curve with a large enough effect in the signal ratio in the repeat runs, not every such curve was filed as active; the % refers to the signal ratio). An outline of the steps: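 HeLa GR-bla reporter line; cells pre-incubated 4 h, compound in DMSO 18 h at 37 C; LiveBLAzer B/G FRET substrate 2 h RT; fluorescence intensity read-out.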

For test [17] the target is unchanged. As to the kind of experiment: qHTS assay to identify small molecule antagonists of the glucocorticoid receptor (GR) signaling pathway (AID 720692; active = well fitted inhibition curve with a large enough effect in the signal ratio in the repeat runs, not every such curve was filed as active; the % refers to the signal ratio). The procedure, abridged:
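Read-out: beta-lactamase FRET substrate fluorescence, 2 h at room temperature, in HeLa cells stably carrying a GRE-driven bla reporter. Compounds were co-incubated with 5 nM dexamethasone agonist (final) for 18 h at 37 C.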

Test [18] in a line: qHTS assay for small molecule disruptors of the mitochondrial membrane potential - cell viability (AID 720634; calls by dose curve;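 note: human HepG2 liver cancer cells; series mostly up to about 83 µM; nearly all actives have a fitted effect of over 20% in size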). An outline of the steps:
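Luminescence from CellTiter-Glo (ATP content) gave viability in HepG2 cells, read in the same wells as the MMP dye assay after 1 hr compound exposure at 37 C.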

The nature of test [19]: qHTS assay for small molecule disruptors of the mitochondrial membrane potential (AID 720635). Note: potency is the fitted concentration of half-maximal effect. An outline of the steps: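 HepG2 cells (2,000/well) attached overnight at 37C, then took compound for 1 hr at 37C, 5% CO2. Mito-MPS dye was added for 30 min; fluorescence was read at 490/535 nm (monomers) and 540/590 nm (aggregates).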
The nature of test [20]: qHTS assay to test for compound auto fluorescence at 535 nm (green) in HepG2 cells (AID 720675).
% is set by controls: 0 for no effect and ±100 for the full control effect.

Sequence of Glucocorticoid receptor (Homo sapiens) (P04150 whole entry, looked up): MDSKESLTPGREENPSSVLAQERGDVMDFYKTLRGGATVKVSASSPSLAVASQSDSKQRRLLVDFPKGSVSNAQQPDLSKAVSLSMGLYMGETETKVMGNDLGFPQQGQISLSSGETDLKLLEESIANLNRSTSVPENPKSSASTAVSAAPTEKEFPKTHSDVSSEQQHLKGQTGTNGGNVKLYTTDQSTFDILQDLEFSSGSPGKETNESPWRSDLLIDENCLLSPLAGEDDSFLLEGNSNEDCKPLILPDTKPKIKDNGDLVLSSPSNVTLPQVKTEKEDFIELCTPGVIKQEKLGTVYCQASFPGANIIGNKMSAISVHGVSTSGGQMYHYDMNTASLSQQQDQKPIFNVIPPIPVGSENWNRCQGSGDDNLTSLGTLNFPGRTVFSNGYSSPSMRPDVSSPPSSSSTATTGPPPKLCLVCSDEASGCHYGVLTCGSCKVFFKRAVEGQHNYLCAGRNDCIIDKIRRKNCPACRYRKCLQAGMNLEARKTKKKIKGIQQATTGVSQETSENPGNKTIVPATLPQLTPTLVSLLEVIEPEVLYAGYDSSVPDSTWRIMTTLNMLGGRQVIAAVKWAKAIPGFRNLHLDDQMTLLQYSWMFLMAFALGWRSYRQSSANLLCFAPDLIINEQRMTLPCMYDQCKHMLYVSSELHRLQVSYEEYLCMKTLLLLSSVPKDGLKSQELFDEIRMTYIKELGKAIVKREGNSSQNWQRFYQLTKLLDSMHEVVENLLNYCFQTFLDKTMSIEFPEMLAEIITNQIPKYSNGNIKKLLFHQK

With `CCC(CO)(CO)CO`, the Potency result in test [1], in test [2], in test [3], in test [4], in test [6] and in test [9] was “inactive” in each case. In addition, the Potency entry in test [13], in test [15], in [16] and in test [17] was “inactive” in each case. Further, the result in test [5], in test [7], in [8], in test [10], in test [11] and in test [12] was inactive. In [14], the compound was classed as inactive.

On to `Cc1cccc(C)c1NC(=O)c1cc(S(N)(=O)=O)c(Cl)cc1O`, for which the Potency result in test [1], in test [2], in test [4], in [19], in [6] and in [9] was “inactive” throughout. The Potency result in [13], in test [15], in test [16] and in [17] was “inactive” in each case. Besides, the compound was called inactive in [18], in test [5], in test [20], in [7], in test [8] and in [10]. For the same compound, the call in [11], in [12] and in [14] was inactive.

Take `Nc1nc2ccc(OC(F)(F)F)cc2s1`: the Potency in [1] is 7.5 µM (active); in test [2], 11.9 µM (active). In addition, the Potency entry in test [3], in test [6], in test [9], in test [13], in test [15] and in [16] was “inactive” throughout. For the same compound, the compound was called inactive in test [18], in [5], in [20], in [7], in test [8] and in [10]. Besides, the outcome in [11], in test [12] and in test [14] was inactive.

In the case of `Cc1cc(CCC(=O)OCCOCCOCCOC(=O)CCc2cc(C)c(O)c(C(C)(C)C)c2)cc(C(C)(C)C)c1O`, the Potency entry in [1], in test [2], in test [3], in [4], in test [6] and in test [13] was “inactive” each time. Also, the Potency entry in [15] and in test [16] was “inactive” throughout. Also, the Potency in [19] was 59.6 µM (active). Also, the result in test [5], in [20], in [7], in test [8], in test [10] and in [11] was inactive. Also, the compound was classed as inactive in test [14].

As for `CC(C)(C)NCC(O)COc1cccc2c1C[C@H](O)[C@H](O)C2` (some centres undefined), the Potency entry in test [1], in test [2], in test [3], in test [16] and in test [17] was “inactive” in each case. The call in [18] was inactive. Besides, the fluorescence, relative to Rose Bengal in [5] is 0.0921% [at 18.6 µM]. Also, the fluorescence, % of fluorescein control was 0.0163% [at 18.6 µM] in [20] and -0.0012% [at 18.6 µM] in test [14]. Moreover, in test [6], the fluorescence, % of triamterene is 0.0252% [at 18.6 µM]. Moreover, the fluorescence, % of fluorescent control in test [7] is -0.0478% [at 18.6 µM]; in [9], 0.0347% [at 18.6 µM]; in test [11], 0.19% [at 18.6 µM]; in [13], 0.0077% [at 18.6 µM]; in [15] it was 0.0012% [at 18.6 µM]. Besides, in [8], the fluorescence, % of fluorescein is 0.0671% [at 18.6 µM]. Also, the activity change in test [10] was 0.0167% [at 18.6 µM]. The fluorescence, % of Rose Bengal in [12] was -0.334% [at 18.6 µM].

For `Cc1c(C2(c3cc(Br)c(O)c(Br)c3C)OS(=O)(=O)c3ccccc32)cc(Br)c(O)c1Br`, the Potency result in [1], in test [2], in test [6], in [9], in test [13] and in test [15] was “inactive” each time. Moreover, in [16], the Potency entry was “inactive”. Also, the Potency in [4] is 8.38 µM (active). Also, the compound was classed as inactive in test [5], in [20], in test [7], in test [8], in test [10] and in [11]. Further, the compound was classed as inactive in test [12] and in [14].

In the case of `CSSc1ccoc1C`, the Potency result in test [1], in test [2], in test [4], in test [6], in test [13] and in test [15] was “inactive” each time. Besides, in [16], the Potency result was “inactive”. The result in test [18], in test [5], in test [7], in test [8], in test [10] and in test [11] was inactive. Also, the compound was classed as inactive in test [12] and in test [14].

Take `c1ccc(CNc2ncnc3c2ncn3C2CCCCO2)cc1` (centres undefined): the Potency entry in [1], in test [3], in test [4], in test [6], in [9] and in [13] was “inactive” in each case. Besides, the Potency result in test [15], in [16] and in test [17] was “inactive” in each case. Moreover, the result in test [18], in [5], in test [7], in test [8], in [10] and in test [11] was inactive. In addition, in test [14], the result was inactive.
